IDE exosite inh = displaces the probe from the exo-site of human IDE; P14735; purified IDE, FL-6b probe fluorescence polarization; active compounds read low; z-score at 20 µM; actives 6.3% (n = 17,000); AID 1259349;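 active means z-score of -3 or lower, meaning strong loss of probe binding signal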;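 further: His-tagged human IDE residues 42-1019 made in E. coli with 30 nM FL-6b probe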
Target sequence (P14735 42-1019 limits assumed): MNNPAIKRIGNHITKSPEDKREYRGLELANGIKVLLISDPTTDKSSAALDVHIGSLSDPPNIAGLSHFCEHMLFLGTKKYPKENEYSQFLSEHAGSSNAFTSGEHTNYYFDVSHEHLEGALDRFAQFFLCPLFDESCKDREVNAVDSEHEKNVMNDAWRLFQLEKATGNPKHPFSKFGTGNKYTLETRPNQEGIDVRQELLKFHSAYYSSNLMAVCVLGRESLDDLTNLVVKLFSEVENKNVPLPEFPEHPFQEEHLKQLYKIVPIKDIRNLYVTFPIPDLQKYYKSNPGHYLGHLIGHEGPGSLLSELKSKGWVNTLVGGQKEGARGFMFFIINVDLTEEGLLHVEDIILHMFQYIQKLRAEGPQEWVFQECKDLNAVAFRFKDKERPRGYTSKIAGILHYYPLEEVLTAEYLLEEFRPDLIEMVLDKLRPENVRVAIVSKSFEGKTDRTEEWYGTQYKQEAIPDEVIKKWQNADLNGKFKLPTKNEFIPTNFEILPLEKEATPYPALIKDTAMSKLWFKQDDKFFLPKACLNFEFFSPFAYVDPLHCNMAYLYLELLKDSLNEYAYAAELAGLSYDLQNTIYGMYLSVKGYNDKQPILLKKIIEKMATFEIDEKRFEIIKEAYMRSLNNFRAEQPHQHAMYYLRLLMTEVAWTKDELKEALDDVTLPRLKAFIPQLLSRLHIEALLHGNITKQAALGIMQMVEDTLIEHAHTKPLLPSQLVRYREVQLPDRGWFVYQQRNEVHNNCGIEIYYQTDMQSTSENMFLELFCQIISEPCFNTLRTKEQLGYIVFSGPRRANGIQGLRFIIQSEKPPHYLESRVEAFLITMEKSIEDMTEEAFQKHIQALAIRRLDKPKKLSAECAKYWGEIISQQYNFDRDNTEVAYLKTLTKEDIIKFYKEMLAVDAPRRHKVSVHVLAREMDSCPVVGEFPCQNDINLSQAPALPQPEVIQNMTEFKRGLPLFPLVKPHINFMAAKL
A number is an active result; - = inactive. The sample as a whole holds a higher share of hits than the screen did.

SMILES	IDE exosite inh
O=C(Cc1ccccn1)N1CCCCN2[C@H](CO)[C@H](c3ccc(-c4ccccc4)cc3)[C@H]2C1	-4.7
O=C(Cc1ccccn1)N1CCCCN2[C@H](CO)[C@@H](c3ccc(Br)cc3)[C@H]2C1	-
O=C(Cc1ccccn1)N1CCCCN2[C@@H](CO)[C@@H](c3ccc(-c4ccccc4)cc3)[C@@H]2C1	-3.5
O=C(Cc1ccncc1)N1CCCCN2[C@@H](CO)[C@H](c3ccc(C#Cc4ccccc4F)cc3)[C@@H]2C1	-
O=C(Cc1ccccn1)N1CCCCN2[C@H](C1)[C@@H](c1ccc(C#Cc3ccccc3)cc1)[C@@H]2CO	-6.3
C/C=C/c1ccc([C@@H]2[C@H](CO)N3CCCCN(C(=O)Cc4ccncc4)C[C@@H]23)cc1	-
O=C(Cc1cccnc1)N1CCCCN2[C@@H](CO)[C@H](c3ccc(/C=C/c4ccccc4)cc3)[C@@H]2C1	-9.2
C/C=C/c1ccc([C@@H]2[C@H]3CN(C(=O)Cc4ccncc4)CCCCN3[C@H]2CO)cc1	-
O=C(Cc1ccccn1)N1CCCCN2[C@H](CO)[C@H](c3ccc(Br)cc3)[C@@H]2C1	-
O=C(Cc1ccccn1)N1CCCCN2[C@H](CO)[C@H](c3ccc(-c4ccccc4F)cc3)[C@H]2C1	-4.4
N#Cc1cccc(-c2ccc([C@@H]3[C@H]4CN(C(=O)Cc5cccnc5)CCCCN4[C@H]3CO)cc2)c1	-
O=C(Cc1ccncc1)N1CCCCN2[C@H](CO)[C@H](c3ccc(C#Cc4ccccc4F)cc3)[C@@H]2C1	-4.3
CCCC#Cc1ccc([C@H]2[C@@H](CO)N3CCCCN(C(=O)Cc4ccccn4)C[C@H]23)cc1	-
CCCC#Cc1ccc([C@@H]2[C@@H](CO)N3CCCCN(C(=O)Cc4ccccn4)C[C@H]23)cc1	-
Cc1ccccc1-c1ccc([C@@H]2[C@@H](CO)N3CCCCN(C(=O)Cc4ccccn4)C[C@@H]23)cc1	-9.5
OC[C@H]1[C@H]2c3ccccc3NC[C@H]2N1Cc1cccnc1	-
CCCC#Cc1ccc([C@@H]2[C@@H](CO)N3CCCCN(C(=O)Cc4ccccn4)C[C@@H]23)cc1	-
OC[C@@H]1Nc2ccc(C#Cc3cccnc3)cc2[C@@H]2NCC[C@H]12	-
CCCC#Cc1ccc([C@H]2[C@H](CO)N3CCCCN(C(=O)Cc4ccccn4)C[C@@H]23)cc1	-
C/C=C/c1ccc([C@@H]2[C@H]3CN(C(=O)Cc4cccnc4)CCCCN3[C@H]2CO)cc1	-
O=C(Cc1ccccn1)N1CCCCN2[C@H](C1)[C@@H](c1ccc(-c3ccccc3)cc1)[C@@H]2CO	-
C/C=C/c1ccc(C2[C@H]3CNC[C@@H]2N3CC2CC2)cc1 (stereo partly specified)	-
CC(C)CC#Cc1ccc([C@@H]2[C@H]3CN(C(=O)Cc4ccccn4)CCCCN3[C@H]2CO)cc1	-
O=C(Cc1ccccn1)N1CCCCN2[C@H](C1)[C@H](c1ccc(Br)cc1)[C@@H]2CO	-
C/C=C/c1ccc([C@@H]2[C@@H](CO)N3CCCCN(C(=O)Cc4cccnc4)C[C@H]23)cc1	-
SMILES	IDE exosite inh
O=C(Cc1ccccn1)N1CCCCN2[C@H](CO)[C@@H](c3ccc(Br)cc3)[C@@H]2C1	-
O=C(Cc1ccccn1)N1CCCCN2[C@H](CO)[C@@H](c3ccc(-c4ccc(F)cc4)cc3)[C@@H]2C1	-
O=C(Cc1ccccc1)N1CCCCN2[C@H](CO)[C@H](c3ccc(-c4ccccc4)cc3)[C@H]2C1	-
N#Cc1cccc(-c2ccc([C@@H]3[C@@H](CO)N4CCCCN(C(=O)Cc5ccncc5)C[C@@H]34)cc2)c1	-
O=C(O)[C@H]1[C@H](CO)[C@H]2Cn3c(ccc(C4=CCCCC4)c3=O)[C@@H]1N2C(=O)Cc1ccccn1	-
COc1ccc(C#Cc2ccc([C@@H]3[C@@H](CO)N4CCCCN(C(=O)Cc5ccncc5)C[C@H]34)cc2)cc1	-
O=C(Cc1ccccc1)N1CCCCN2[C@H](CO)[C@H](c3ccc(C#CC4(O)CCCC4)cc3)[C@H]2C1	-
N#Cc1cccc(-c2ccc([C@H]3[C@H](CO)N4CCCCN(C(=O)Cc5ccncc5)C[C@@H]34)cc2)c1	-
O=C(Cc1cccnc1)N1CCCCN2[C@H](CO)[C@H](c3ccc(C#CC4CCCC4)cc3)[C@@H]2C1	-
O=C(Cc1cccnc1)N1CCCCN2[C@H](C1)[C@H](c1ccc(C#CC3(O)CCCC3)cc1)[C@@H]2CO	-
N#Cc1cccc(-c2ccc([C@@H]3[C@H]4CN(C(=O)Cc5ccncc5)CCCCN4[C@H]3CO)cc2)c1	-
C/C=C/c1ccc([C@H]2[C@@H](CO)N3CCCCN(C(=O)Cc4cccnc4)C[C@@H]23)cc1	-
O=C(Cc1ccccn1)N1CCCCN2[C@@H](CO)[C@@H](c3ccc(-c4ccccc4F)cc3)[C@@H]2C1	-5.6
N#Cc1cccc(-c2ccc([C@@H]3[C@H](CO)N4CCCCN(C(=O)Cc5ccncc5)C[C@@H]34)cc2)c1	-
O=C(Cc1ccccn1)N1CCCCN2[C@H](CO)[C@H](c3ccc(-c4ccc(F)cc4)cc3)[C@H]2C1	-
CN1[C@@H]2CNc3ccccc3[C@@H]2[C@@H]1CO	-
O=C(O)[C@@H]1[C@@H](CO)[C@@H]2Cn3c(ccc(-c4cccnc4)c3=O)[C@H]1N2C(=O)Nc1cc(F)ccc1F	-
O=C(Cc1cccnc1)N1CCCCN2[C@H](C1)[C@H](c1ccc(/C=C/c3ccccc3)cc1)[C@@H]2CO	-5.5
O=C(Cc1ccncc1)N1CCCCN2[C@H](C1)[C@@H](c1ccc(C#Cc3ccccc3F)cc1)[C@@H]2CO	-
O=C(Cc1ccccn1)N1CCCCN2[C@@H](CO)[C@H](c3ccc(-c4ccccc4F)cc3)[C@@H]2C1	-
O=C(Cc1cccnc1)N1CCCCN2[C@H](C1)[C@@H](c1ccc(C#CC3CCCC3)cc1)[C@@H]2CO	-
N#Cc1cccc(-c2ccc([C@H]3[C@@H](CO)N4CCCCN(C(=O)Cc5ccncc5)C[C@H]34)cc2)c1	-
O=C(Cc1ccccn1)N1CCCCN2[C@H](CO)[C@@H](c3ccc(-c4ccccc4F)cc3)[C@H]2C1	-
O=C(Cc1ccccc1)N1CCCCN2[C@H](CO)[C@@H](c3ccc(-c4ccccc4)cc3)[C@H]2C1	-
O=C(Cc1cccnc1)N1CCCCN2[C@H](CO)[C@H](c3ccc(/C=C/c4ccccc4)cc3)[C@@H]2C1	-11

Compound activity from PubChem.
